Test results published in PubChem BioAssay (NCI).
Values joined by “and” are separate entries in the source; they are usually repeats but may differ in a detail not shown here. Identical values can stand only once. The panel holds about 79,000 compounds, 15% with a hit somewhere; the sample as a whole holds those more often. Some structures have more than one record in an assay (separate samples or runs), and their calls can disagree. Active and inactive are the calls of the source. No stated cut-off is given here; in the data, active means growth inhibition above about 70%; inactive means the rest.

Key:
[1] = NCI Yeast Anticancer Drug Screen. Data for the rad52 strain (AID 147);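 further: 0% = growth of vehicle-treated control cultures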; conditions: S. cerevisiae rad52 mutant growth inhibition, stronger effect = higher value
Procedure, shortened: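 Measured: yeast growth inhibition. System: strain with a defined DNA damage repair alteration. Reference: vehicle-treated control cultures.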

[2] = NCI Yeast Anticancer Drug Screen. Data for the wt1 strain (AID 149);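 further: 0% = growth of vehicle-treated wt1 cultures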; conditions: S. cerevisiae wt1 strain (SPY 50644) growth inhibition, stronger effect = higher value
Procedure, shortened: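 Growth inhibition read against vehicle controls after compound exposure of the wt1 yeast strain.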

[3] = NCI Yeast Anticancer Drug Screen. Data for the rad50EPP+ strain (AID 151);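 further: 0% = growth of vehicle-treated control cultures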; conditions: S. cerevisiae rad50 mutant strain, stronger effect = higher value
Procedure, shortened: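 One strain with a rad50 alteration (rad50EPP+) was compound-treated, its growth then compared to that of vehicle controls.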

[4] = NCI Yeast Anticancer Drug Screen. Data for the mgt1 strain (AID 153); conditions: S. cerevisiae mgt1 mutant growth inhibition, stronger effect = higher value
Procedure, shortened: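 After exposure of the mgt1 yeast mutant to compound, growth was measured and reported as inhibition compared with vehicle controls.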

[5] = NCI Yeast Anticancer Drug Screen. Data for the rad50 strain (AID 155);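 further: 0% = growth of vehicle-only cultures of the same strain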; conditions: S. cerevisiae rad50 strain growth inhibition, stronger effect = higher value
Procedure, shortened: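 Readout: growth inhibition relative to vehicle-treated cultures. Compound exposure was carried out in a genetically defined yeast strain deficient in DNA damage repair.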

[6] = NCI Yeast Anticancer Drug Screen. Data for the mec2-1 strain (AID 157); conditions: S. cerevisiae mec2-1 strain, stronger effect = higher value
Procedure, shortened: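 Test agents were screened against the mec2-1 yeast strain, with defined DNA repair or cell cycle alteration. Growth was scored as inhibition against vehicle-only controls.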

[7] = NCI Yeast Anticancer Drug Screen. Data for the rad14 strain (AID 159);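 further: 0% = growth of vehicle-treated control cultures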; conditions: S. cerevisiae rad14 strain growth inhibition, stronger effect = higher value
Procedure, shortened: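 Growth inhibition vs vehicle controls; genetically altered yeast strain (DNA damage repair defect) treated with test compounds.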

[8] = NCI Yeast Anticancer Drug Screen. Data for the sgs1 mgt1 strain (AID 161);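 further: 0% = growth of cultures given vehicle only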; conditions: S. cerevisiae sgs1 mgt1 strain, stronger effect = higher value
Procedure, shortened: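 Read-out: growth inhibition vs vehicle controls. Cells: mutant yeast strain deficient in DNA damage repair.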

[9] = NCI Yeast Anticancer Drug Screen. Data for the CLN2oe strain (AID 163);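 further: 0% = growth of vehicle-only control cultures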; conditions: S. cerevisiae CLN2oe strain, stronger effect = higher value
Procedure, shortened: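 Here, growth inhibition in a cell-cycle-altered yeast strain after compound exposure was quantified against vehicle control growth.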

[10] = NCI Yeast Anticancer Drug Screen. Data for the cln2 rad14 strain (AID 165);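 further: 0% = growth equal to vehicle treated cultures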; conditions: S. cerevisiae cln2 rad14 strain, at 50.0 µM, stronger effect = higher value
Procedure, shortened: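 Growth of compound-exposed yeast (cln2 rad14 genotype) measured and expressed as inhibition relative to vehicle.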

[11] = NCI Yeast Anticancer Drug Screen. Data for the bub3 strain (AID 167); conditions: S. cerevisiae bub3 mutant strain, stronger effect = higher value
Procedure, shortened: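 Readout: yeast growth inhibition, expressed relative to vehicle-only wells. The test organism is a mutant strain from a panel with lesions in DNA repair or checkpoint genes.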

[12] = NCI Yeast Anticancer Drug Screen. Data for the wt2 strain (AID 169);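 further: 0% = growth of vehicle-treated yeast cultures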; conditions: S. cerevisiae wt2 strain growth inhibition, stronger effect = higher value
Procedure, shortened: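 Genetically defined yeast strains from a DNA-repair/cell-cycle panel were used. Compound-exposed yeast growth was measured, and the inhibition was calculated relative to vehicle treatment.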

[13] = NCI Yeast Anticancer Drug Screen. Data for the mlh1 strain (AID 171);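 further: 0% = growth of vehicle-treated control cultures of the same strain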; conditions: S. cerevisiae mlh1 strain growth inhibition, stronger effect = higher value
Procedure, shortened: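 Here the genetically defined yeast mutant is grown with each compound, and the extent to which its growth falls below that of vehicle-exposed cells is reported.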

[14] = NCI Yeast Anticancer Drug Screen. Data for the sgs1 strain (AID 173);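 further: 0% = growth of vehicle-only control cultures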; conditions: S. cerevisiae sgs1 mutant, stronger effect = higher value
Procedure, shortened: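 Relative growth inhibition, referenced to vehicle, was determined in a yeast strain with a defined alteration affecting DNA damage repair or cell cycle control after compound exposure.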

[15] = NCI Yeast Anticancer Drug Screen. Data for the mlh1 rad18 strain (AID 175); conditions: S. cerevisiae mlh1 rad18 strain growth inhibition, stronger effect = higher value
Procedure, shortened: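 In this whole-cell yeast screen, a strain with altered DNA damage repair is challenged with compound, and its growth is measured against matched vehicle-treated controls.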

[16] = NCI Yeast Anticancer Drug Screen. Data for the rad18 strain (AID 177); conditions: S. cerevisiae rad18 mutant growth inhibition, stronger effect = higher value
Procedure, shortened: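 Screen uses a yeast strain with a defined lesion in DNA damage repair; compound effect is read as loss of growth compared to untreated vehicle cultures.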

[17] = at 5.0 µM (retest, dose inferred, filed as 0.5)
[18] = at 50.0 µM (retest, dose inferred, filed as 5.0)

SMILES: Oc1cccc2cccnc12
- growth inhibition ([1]; at 1.2 µM): 20% (inactive)
- growth inhibition ([1]; at 3.7 µM): 91% (active)
- growth inhibition ([1]; at 11.0 µM): 93% (active)
- growth inhibition ([1]; at 33.0 µM): 94% (active)
- growth inhibition ([1]; at 100.0 µM): 96% (active)
- growth inhibition ([2]; at 1.2 µM): 27% (inactive)
- growth inhibition ([2]; at 3.7 µM): 95% (active)
- growth inhibition ([2]; at 11.0 µM): 99% (active)
- growth inhibition ([2]; at 33.0 µM): 99% (active)
- growth inhibition ([2]; at 100.0 µM): 98% (active)
- growth inhibition ([3]; at 1.2 µM): -11% (inactive)
- growth inhibition ([3]; at 3.7 µM): 93% (active)
- growth inhibition ([3]; at 11.0 µM): 94% (active)
- growth inhibition ([3]; at 33.0 µM): 94% (active)
- growth inhibition ([3]; at 100.0 µM): 95% (active)
- growth inhibition ([4]; at 1.2 µM): 4% (inactive)
- growth inhibition ([4]; at 3.7 µM): 91% (active)
- growth inhibition ([4]; at 11.0 µM): 96% (active)
- growth inhibition ([4]; at 33.0 µM): 98% (active)
- growth inhibition ([4]; at 100.0 µM): 97% (active)
- growth inhibition ([5]; at 1.2 µM): 18% (inactive)
- growth inhibition ([5]; at 3.7 µM): 85% (active)
- growth inhibition [5, 17]: 78% (active) and 97% (active) and 96% (active)
- growth inhibition ([5]; at 11.0 µM): 97% (active)
- growth inhibition ([5]; at 33.0 µM): 97% (active)
- growth inhibition [5, 18]: 99% (active)
- growth inhibition ([5]; at 50.0 µM): 99.1% (active) [middle of 4 runs]
- growth inhibition ([5]; at 100.0 µM): 96% (active)
- growth inhibition ([6]; at 1.2 µM): 6% (inactive)
- growth inhibition ([6]; at 3.7 µM): 85% (active)
- growth inhibition ([6]; at 11.0 µM): 97% (active)
- growth inhibition ([6]; at 33.0 µM): 99% (active)
- growth inhibition [6, 18]: 99% (active) and 100% (active)
- growth inhibition ([6]; at 50.0 µM): 99.1% (active) [middle of 4 runs]
- growth inhibition ([6]; at 100.0 µM): 98% (active)
- growth inhibition ([7]; at 1.2 µM): 22% (inactive)
- growth inhibition ([7]; at 3.7 µM): 85% (active)
- growth inhibition ([7]; at 11.0 µM): 98% (active)
- growth inhibition ([7]; at 33.0 µM): 98% (active)
- growth inhibition ([7]; at 100.0 µM): 98% (active)
- growth inhibition [8, 18]: -41% (inactive) and 100% (active) and 99% (active)
- growth inhibition ([8]; at 50.0 µM): 95.5% (active) [middle of 5 runs]
- growth inhibition ([9]; at 1.2 µM): -19% (inactive)
- growth inhibition ([9]; at 3.7 µM): 86% (active)
- growth inhibition ([9]; at 11.0 µM): 84% (active)
- growth inhibition ([9]; at 33.0 µM): 94% (active)
- growth inhibition ([9]; at 100.0 µM): 92% (active)
- growth inhibition [10]: 95.5% (active) [middle of 5 runs]
- growth inhibition ([11]; at 1.2 µM): -2% (inactive)
- growth inhibition ([11]; at 3.7 µM): 63% (inactive)
- growth inhibition ([11]; at 11.0 µM): 97% (active)
- growth inhibition ([11]; at 33.0 µM): 98% (active)
- growth inhibition [11, 18]: -8% (inactive) and 100% (active) and 99% (active)
- growth inhibition ([11]; at 50.0 µM): 98.7% (active) [middle of 5 runs]
- growth inhibition ([11]; at 100.0 µM): 98% (active)
- growth inhibition ([12]; at 1.2 µM): 17% (inactive)
- growth inhibition ([12]; at 3.7 µM): 84% (active)
- growth inhibition ([12]; at 11.0 µM): 90% (active)
- growth inhibition ([12]; at 33.0 µM): 95% (active)
- growth inhibition ([12]; at 100.0 µM): 98% (active)
- growth inhibition ([13]; at 1.2 µM): 1% (inactive)
- growth inhibition ([13]; at 3.7 µM): 74% (active)
- growth inhibition ([13]; at 11.0 µM): 97% (active)
- growth inhibition ([13]; at 33.0 µM): 98% (active)
- growth inhibition ([13]; at 100.0 µM): 98% (active)
- growth inhibition ([14]; at 1.2 µM): 47% (inactive)
- growth inhibition ([14]; at 3.7 µM): 94% (active)
- growth inhibition ([14]; at 11.0 µM): 97% (active)
- growth inhibition ([14]; at 33.0 µM): 98% (active)
- growth inhibition ([14]; at 100.0 µM): 97% (active)
- growth inhibition [15, 17]: 75% (active) [middle of 5 runs]
- growth inhibition [15, 18]: 99% (active) and 96% (active)
- growth inhibition ([15]; at 50.0 µM): 98.2% (active) [middle of 4 runs]
- growth inhibition ([16]; at 1.2 µM): 30% (inactive)
- growth inhibition ([16]; at 3.7 µM): 95% (active)
- growth inhibition ([16]; at 11.0 µM): 97% (active)
- growth inhibition ([16]; at 33.0 µM): 97% (active)
- growth inhibition ([16]; at 100.0 µM): 97% (active)
